# Assay results from PubChem BioAssay AID651871 (Sanford-Burnham Center for Chemical Genomics, 2012).
# System: HL-1
# Assay: cardiomyocyte survival under oxidative or metabolic stress – cell-based, panel, H9c2 and HL-1, ATP luminescence, set 2, SAR follow-up (AID 651871);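 note: cells exposed to stressor for 2 h before ATP readout; reference of the scale not given here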
# Conditions: H9c2/HL-1 cardiomyocytes, 2-deoxyglucose stress, with 2-deoxyglucose, run 14, at 39.5 µM (top of the series)
structure (smiles),measurement,value
COc1ccc2c(c1OC)C(=O)N1c3ccccc3C(=O)N(Cc3cccc(Cl)c3Cl)C21 (stereo unspecified),activity (protection/inhibition),31.8%
